Screens deposited in PubChem by Center for Chemical Genomics, University of Michigan.
CDC25B-CDK2 inh: human CDC25B-CDK2/CyclinA binding inhibition; P30305+P24941; HTRF CDC25B-CDK2/CyclinA binding, anti-His/anti-Flag; stronger effect = higher value; z-score (concentration not given with the values); hit rate 0.72% among 94,000; in the data active means z-score above about 3.2
HIV TAR-Tat: HIV-1 TAR-Tat binding disruption. HIV-1 TAR RNA, Tat peptide displacement FRET; stronger effect = higher value. z-score (test concentration not listed). hit rate 0.6% among 100,000; active means z-score of 3 or more in at least 2 runs
A number is an active result; – = inactive; · = not tested or not shown. This is a sample that favours compounds with a hit; in the whole collection about 0.86% have one here.

SMILES	CDC25B-CDK2 inh	HIV TAR-Tat
CCNc1nc2[nH]c(=O)cc(O)c2s1	11	–
COc1cc(C(=O)Nc2ccccc2SCCC#N)cc(OC)c1OC	–	·
CC1CSc2ccc(S(=O)(=O)N3CCN(c4ccc(F)cc4)CC3)cc2NC1=O (stereo unspecified)	·	–
CCn1nc(-c2ccccc2Br)nc2c(=O)n(C)c(=O)nc1-2	11.5	–
O=C(O)C1CCN(c2ccc(S(=O)(=O)N3CCCC3)cc2)CC1	–	–
Cc1cc2nc(CSc3ccc(N)cc3)c(=O)[nH]c2cc1C	·	19
Fc1ccc(-c2cc3c(Cl)nccn3n2)cc1	–	–
COc1cc(-c2coc3cc(OCc4ccccc4)c(OC)c(O)c3c2=O)cc(OCc2ccccc2)c1OC	·	25.8
CC1CCCC(NC(=O)C2(C)Cn3c(cc4occc43)C(=O)N2CC2CCCO2)C1C (stereo unspecified)	·	6.8
N=C1C(c2nc3ccccc3[nH]2)=C(O)CN1c1ccccc1Cl	–	–
C=CCN1C(=O)C(Cc2ccc(O)cc2)NC1=S (stereo unspecified)	–	·
Cc1cccc(N(C)S(=O)(=O)c2cc(-c3onc(C)c3C)ccc2C)c1	·	–
Nc1c(-c2nc(-c3ccccc3)cs2)c2ccccn2c1C(=O)c1cccs1	25	–
Cc1cc2c3c([nH]c2cc1S(=O)(=O)Nc1cccnc1)CCCC3=O	·	7.6
COc1ccc(N2CSC3=C(C#N)C(c4ccc(SC)cc4)CC(=O)N3C2)c(OC)c1 (stereo unspecified)	–	–
Cc1ccc(C(=O)Nc2ccc(S(=O)(=O)O)c3cc(S(=O)(=O)O)cc(S(=O)(=O)O)c23)cc1NC(=O)c1cccc(NC(=O)Nc2cccc(C(=O)Nc3cc(C(=O)Nc4ccc(S(=O)(=O)O)c5cc(S(=O)(=O)O)cc(S(=O)(=O)O)c45)ccc3C)c2)c1	4.7	–
COc1ccc(N2CSC3=C(C#N)C(c4cccc(Br)c4)CC(=O)N3C2)c(OC)c1 (stereo unspecified)	–	–
COCCNC(=O)Nc1ccc2nc(NS(C)(=O)=O)sc2c1	·	–
O=C(NNc1cc(C(F)(F)F)nc2ccccc12)Nc1ccccc1	–	·
O=S1(=O)c2ccccc2NC(c2ccccc2Br)N1Cc1ccccc1 (stereo unspecified)	–	·
CCOc1cccc(-c2nc3c(c(=O)[nH]2)Cc2cccc(OCC)c2O3)c1O	–	7.2
COc1cccc(-c2nc(=S)c3c([nH]2)Oc2c(cccc2OC)C3)c1O	–	35
O=S(=O)(Nc1ccccc1)c1cccs1	–	–
O=C(c1cc(-c2ccc(Cl)cc2)on1)N(Cc1cccs1)C1CCS(=O)(=O)C1 (stereo unspecified)	–	–
CCC(=O)N1c2cc(C)c(C)cc2C(=C2SC(C(=O)OC)=C(C(=O)OC)S2)C(=S)C1(C)C	–	–
SMILES	CDC25B-CDK2 inh	HIV TAR-Tat
CC(C)C(=O)Nc1ccc2c(c1)C(=O)Nc1cc(Cl)ccc1O2	·	–
Clc1ccccc1/C=C/c1nn2c(-c3ccncc3)nnc2s1	–	–
O=C(CSc1nnc(-c2cccnc2)o1)NC1CCCC1	–	4.56
COc1ccc2c(c1OC)C(=O)O[C@@H]2[C@H]1c2c(cc3c(c2OC)OCO3)CCN1C	–	–
COc1ccc(N2CSC3=C(C#N)C(c4cccc(OC)c4OC)CC(=O)N3C2)c(OC)c1 (stereo unspecified)	5.7	–
N#CC1=C2SCN(c3ccccc3F)CN2C(=O)CC1c1ccccc1 (stereo unspecified)	6.5	–
COc1ccc(-c2nnc(SCC(=O)c3ccc4c(c3)OCCO4)o2)cc1OC	–	–
Cc1ccc(-c2nc(SCc3cc(=O)c4cccc(Cl)c4[nH]3)n[nH]2)cc1	·	–
CSc1ccc(NC(=O)NCCCN2CCc3ccccc3C2)cc1	–	–
COc1ccc(C2CC(=O)N3CN(Cc4ccco4)CSC3=C2C#N)c(OC)c1 (stereo unspecified)	5.93	–
CCOc1cc(C2CC(=O)N3CN(c4ccc(F)cc4)CSC3=C2C#N)ccc1O (stereo unspecified)	–	30
Clc1cccc(-c2nnc3sc(-c4ccco4)nn23)c1	–	–
CCn1cnc2cc(NCc3nc4ccccc4n3Cc3ccccc3)ccc21	12.9	–
CN(C)C(=O)Nc1ccc2snnc2c1	–	–
CC1(C(=O)NC2CCCCC2)Cn2c(cc3occc32)C(=O)N1C1CCCCC1 (stereo unspecified)	·	–
COC(=O)c1ccc(N2CSC3=C(C#N)C(c4cccs4)CC(=O)N3C2)cc1 (stereo unspecified)	–	–
CCN1CCN(c2cc(NC3CCCCC3)c3c4c(onc24)-c2ccccc2C3=O)CC1	–	4.31
NCC(O)c1ccc(O)c(O)c1 (stereo unspecified)	5.4	·
Clc1ccc(OCc2ccsc2Cn2cccc2)cc1	–	·
CCCN1CCN(c2cc(NCC)c3c4c(onc24)-c2ccccc2C3=O)CC1	–	–
COc1cccc(-c2nc3c(c(=O)[nH]2)Cc2cc(Cl)ccc2O3)c1O	–	4.9
CCc1ccc(N2CSC3=C(C#N)C(c4cccs4)CC(=O)N3C2)cc1 (stereo unspecified)	6.2	–
O=c1cc2nc(-c3cccs3)nc(SCc3ccc(Br)cc3)n2[nH]1	·	27
COc1ccc(C(=O)c2c(N)c(-c3nc(-c4ccccc4)cs3)c3ccccn23)cc1	–	–
CCC1(C)Cc2c(sc3nc(SCC(N)=O)nc(N)c23)CO1 (stereo unspecified)	–	–
SMILES	CDC25B-CDK2 inh	HIV TAR-Tat
CC(C)c1ccc2occ(CC(=O)Nc3sc4c(c3C(=O)NCc3cccnc3)CCC4)c2c1	–	–
Cc1cc2nc(CSc3ccccc3N)c(=O)[nH]c2cc1C	·	–
O=C(Nc1cc(F)ccc1F)c1cnn(-c2cccc(F)c2)c1-n1cccc1	·	–
O=C1c2cccnc2C(=O)N1Cc1ccc(S(=O)(=O)NC2CCCc3ccccc32)cc1 (stereo unspecified)	·	–
COc1ccc(-c2coc3cc(OCc4ccc(Br)cc4)cc(O)c3c2=O)cc1OC	–	–
O=C(NCc1ccc2c(c1)OCO2)Nc1ccc2snnc2c1	–	·
O=C(c1ccco1)N1CCN(S(=O)(=O)c2ccccc2)CC1	–	–
Cc1ccc(/C=C/c2nn3c(-c4ccco4)nnc3s2)cc1	–	–
COC(=O)c1[nH]c2sc3c(c2c1N)CCCC3	14	7
Cn1cc(S(=O)(=O)N2CCCC2)cc1C(=O)NC1CCCCC1	·	–
COc1ccc(S(=O)(=O)OCC(F)([N+](=O)[O-])[N+](=O)[O-])cc1Br	4.2	·
CCNc1cc(N2CCOCC2)c2noc3c2c1C(=O)c1ccccc1-3	–	11.2
CC(C)Nc1cc(N2CCOCC2)c2noc3c2c1C(=O)c1ccccc1-3	–	6.2
CC1CCCC(NC(=O)C2(C)Cn3c(cc4occc43)C(=O)N2C2CCCC2)C1C (stereo unspecified)	·	–
COc1ccc(-c2coc3cc(O)ccc3c2=O)c(OC)c1O	·	–
Cc1ccc2c(c1)N(CCC(=O)NCCCN1CCOCC1)C(=O)C(C)O2 (stereo unspecified)	–	·
CC1CCN(c2cc(NC(C)C)c3c4c(onc24)-c2ccccc2C3=O)CC1	–	–
COc1ccc2c3c([nH]c2c1)C(C)(C(=O)O)NCC3 (stereo unspecified)	–	–
CCN(CC)S(=O)(=O)c1ccc2c(c1)c(=O)c(C(=O)O)cn2C	·	–
CCOC(=O)c1c(C)oc2c1c(CN1CCCC(C(=O)OCC)C1)c(O)c1ccccc12 (stereo unspecified)	–	·
O=C1c2cccc3c(N4CCOCC4)ccc(c23)C(=O)N1c1cc(Cl)ccc1O	9.7	–
COC(=O)c1ccc2c(=O)n3nc(Nc4cc(F)ccc4F)sc3nc2c1	·	–
